Shown are actives, neighbours in structure and some others; about 4.1% of the full set was active somewhere.
Mac1 fbg inh – blocks human CD11b/CD18 adhesion to fibrinogen | P05107+P11215 | K562 CD11b/CD18 adhesion to fibrinogen, ATPlite luminescence; Mn2+ added to activate the integrin | inhibition, % at 10 µM | 93,000 compounds, 0.54% hits | AID 1497;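 active = primary inhibition of 50% or more at 10 µM, then 40% or more on retest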
MRP resist rev – compounds reversing MRP-mediated drug resistance | H69AR cells + 2 uM doxorubicin, CellTiter-Glo, 72 h | differential viability (reversal), % at 10 µM | 85,000 compounds, 0.04% hits;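 active = viability drop by adding the cancer drug above about 55%, with treated viability meeting a 40% cutoff, limit read from the data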;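 note: viability without doxorubicin minus viability with 2 µM doxorubicin for each compound; larger differential means the compound sensitizes cells more to doxorubicin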
Cav32 inh – inhibitors of human Cav3.2 T-type calcium channel; Cav3.2-expressing cells, Fluo-4 calcium fluorescence FDSS; active compounds read low; B-score at 10 µM; 100,000 compounds, 4% hits; AID 449739;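 active = single-dose well whose peak fluorescence ratio is a statistical outlier from its plate by either plate-standardised score or position-corrected B-score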
Pyk2 oligo antag – Pyk2 (human) oligomerization antagonism; Q293 cells, Pyk2 FERM NanoBiT luminescence; active compounds read low; z-score (the deposit names both 25 µM and 10 µM); 99,000 compounds, 0.83% hits; AID 1347419;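 active = Z-score of -3 or lower, scaled per plate to the spread of control and sample wells; inactive = z-score above -3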;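 note: negative z-score means lost luminescence so less FERM oligomerization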
MRP-1 activ – activates MRP-1; 140,000 compounds, 0.61% hits; viability increase, % at 10 µM; AID 799; H69AR cells + doxorubicin, viability rescue, CellTiter-Glo;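 active = viability gain under doxorubicin at or above a set limit, the compound median plus 3 SD, cut at about 4.7% in these data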;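 note: MRP-1 overexpressing cells given doxorubicin 25 µM after compound pretreatment; 18-22 h compound pretreatment then 72 h with doxorubicin before readout; 0% = doxorubicin-only wells and 100% = vehicle-treated cells without doxorubicin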
CD11b adhes enh – enhancers of human CD11b/CD18 binding to fibrinogen | 93,000 compounds, 0.07% hits | K562 CD11b/CD18 adhesion to fibrinogen, ATPlite luminescence | activation, % at 10 µM | AID 1499 | P05107+P11215;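 active = 10 µM primary screen giving 50% or more activity, confirmed by 40% or more on retest at that dose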
* hit, by the source's call; . = not tested or not shown.

SMILES | Mac1 fbg inh | MRP resist rev | Cav32 inh | Pyk2 oligo antag | MRP-1 activ | CD11b adhes enh
Cc1ccc(SCC(=O)NCCSC(C)(C)C)cc1 | 2 | 11 | 0.013 | 0.6 | -1 | 0
COc1ccc(Cl)cc1C(=O)NNC(=S)NC(=O)c1cc(-c2ccc(Cl)cc2)nc2ccccc12 | . | . | -6.6* | -0.45 | -3 | .
COc1ccccc1-n1cnc2cc(NS(=O)(=O)c3ccc(Br)cc3)ccc21 | 1 | 0 | -2.5 | -3.3* | -3 | 0
N=c1oc2c3c4c(cc2cc1C(=O)Nc1ccccc1)CCCN4CCC3 | -6 | . | -11* | -0.57 | 6.4* | 29
O=C(CSC1=NCCS1)Nc1ccc(S(=O)(=O)N2CCCCCC2)cc1 | 12 | . | -4.4* | 0.75 | -2 | -3
CCSc1nnc(-c2ccc(C)cc2)c2ccccc12 | 15 | . | . | . | 5.6* | 2
O=C(NCc1ccccc1)C(c1ccc(F)cc1)N(Cc1ccc2c(c1)OCO2)C(=O)Cn1nnc(-c2cccs2)n1 (stereo unspecified) | . | 11 | -5.1* | -1.1 | -3 | .
CCC(CO)[n+]1c(C)cc(/C=C2\Sc3ccccc3N2Cc2ccccc2)cc1C (stereo unspecified) | 103* | . | . | 0.11 | -6 | -7
CCOP(=O)(OCC)c1nc(/C=C/c2ccccc2)oc1NCc1ccc(OC)cc1 | -34 | 7 | -5.6* | -0.66 | 1 | 7
Cn1c(-c2ccc(C=O)s2)nc2c3ccccc3c3ccccc3c21 | 8 | -17 | -5.5* | -3.6* | -1 | 20
CCSc1nnc(NC(=O)CSc2nc3c(cc2C#N)CCCC3)s1 | . | . | -0.53 | -3.2* | -2 | .
CCOC(=O)N1CCC(Nc2nc3ccccc3nc2NS(=O)(=O)c2ccc(Cl)cc2)CC1 | 92* | . | -3 | -1.9 | -1 | 0
Cc1ccc(SCCNS(=O)(=O)c2ccc(F)cc2)cc1 | 35 | 13 | -8.7* | 0.59 | -1 | -2
CC1CC(N(C(=O)c2ccc(Cl)cc2)c2ccccc2)c2ccccc2N1C(=O)c1ccco1 (stereo unspecified) | -24 | 5 | -5.7* | -2.5 | -2 | 2
c1ccc(C(c2ccccc2)N2CCN(c3nc4ccccc4n4cnnc34)CC2)cc1 | 23 | -6 | -3 | . | 6.7* | -2
CC(C(=O)NCc1ccc2c(c1)OCO2)N1c2cccc3cccc(c23)S1(=O)=O (stereo unspecified) | . | 5 | -5.1* | -0.65 | -1 | .
O=C(NNC1=C(C(=O)C(F)(F)F)CCC1)c1ccc(Br)cc1 | 97* | -28 | -5.1* | -0.15 | 4 | -10
Cn1nc([N+](=O)[O-])c(C(C#N)c2nc3ccccc3n2C)c(Cl)c1=O (stereo unspecified) | . | . | . | . | -3 | .
N#CC1=C(N)SC(N)=C(C#N)C1CCC1CCCCC1 | 101* | -1 | -0.11 | . | 0 | -10
CCC(C)C(NC(=O)OC(C)(C)C)C(=O)NC(CC(C)C)C(N)=O (stereo unspecified) | -3 | 10 | -0.75 | 0.35 | 0 | 2
Cc1cc(C)cc(NC(=O)N2CCC(c3nc4ccccc4o3)CC2)c1 | -1 | 10 | -0.97 | 1.5 | 0 | -4
CC(=O)Nc1c(O)nc(SCC(=O)Nc2ccc(C(C)=O)cc2)[nH]c1=O | 9 | 1 | 0.54 | 0.66 | -2 | -1
O=C1c2cccc3c(N4CCCCC4)ccc(c23)C(=O)N1c1ccccn1 | 8 | . | -6.9* | 0.09 | -2 | 2
Oc1ccc(Nc2nc3ccccc3nc2Nc2ccc(O)cc2)cc1 | -5 | 0 | 0.72 | -4.4* | -3 | 2
OCCCc1nc2n(n1)C(c1cccs1)C=C(c1ccccc1)N2 (stereo unspecified) | 0 | -13 | -9.9* | . | -3 | -2
SMILES | Mac1 fbg inh | MRP resist rev | Cav32 inh | Pyk2 oligo antag | MRP-1 activ | CD11b adhes enh
O=C(CCCCCCN1C(=O)c2ccccc2C1=O)N1CCC(c2ccccc2)C1 (stereo unspecified) | . | -12 | -4.3* | -0.32 | 1 | .
CCOC(=O)c1ccccc1NC(=O)COc1cc(=O)n(CC)c2ccccc12 | 12 | -8 | -0.086 | -4.2* | -2 | 9
CNC(=O)c1sc(N2N=C3/C(=C/c4ccccc4)CCCC3C2c2ccccc2)nc1C (stereo unspecified) | -2 | . | -4.4* | -1.3 | -5 | 4
CCCC(=O)NC(=S)Nc1ccc(C(C)=O)cc1 | . | . | . | . | 11* | .
O=S(=O)(NCCCCCNS(=O)(=O)c1ccc(F)cc1)c1ccc(F)cc1 | -16 | -6 | -5.8* | 0.66 | -2 | 0
CC(C)NC(=O)NC(=O)CSc1nnc(COc2ccccc2Cl)o1 | 0 | . | -2 | -0.05 | 0 | 0
COCCCNC(=O)CS(=O)Cc1nc(-c2ccccc2C)oc1C (stereo unspecified) | 1 | 16 | 0.35 | . | -1 | 2
CNC[C@H](O)c1ccc(O)c(O)c1 | . | . | 0.41 | . | 7.1* | .
O=C(COc1ccccc1)NC(NC(=S)Nc1ccccc1O)C(Cl)(Cl)Cl (stereo unspecified) | . | . | -7.9* | -1.6 | -3 | .
CCN(CC)C(c1ccc(F)cc1)c1nnnn1C1CCCCC1 (stereo unspecified) | 2 | 6 | -5* | 0.81 | -1 | -5
COc1ccc(CCNC(=O)Cn2cnc3c(nnn3Cc3ccc(C)cc3)c2=O)cc1OC | . | 5 | -0.072 | 0.79 | 1 | .
Cc1oc2cc(O)cc(C)c2c(=O)c1-c1cnn(-c2ccccc2)c1 | 2 | -7 | . | -3.8* | -2 | 0
COc1ccc(OC)c(NC(=O)C2CCN(Cc3cnn(-c4ccccc4)c3-n3cccc3)CC2)c1 | 3 | -1 | -8.7* | -1.3 | 0 | -1
CCn1c(CNc2ccc(C(=O)O)cc2)nc2ccccc21 | 31 | -1 | 0.78 | 0.52 | -1 | -3
Cc1cc2oc(=O)cc(CN3CCN(Cc4ccccc4)CC3)c2cc1Cl | . | 13 | -0.22 | 0.39 | -3 | .
COc1ccccc1C(=O)Nc1c2c(nn1-c1cccc(C)c1C)CS(=O)C2 (stereo unspecified) | -25 | -3 | . | 0.14 | -1 | 0
CCN(CC)S(=O)(=O)c1ccc(N2CCN(CCO)CC2)nc1 | . | . | . | . | 0 | .
Cn1nnnc1SCCNCc1cccc2ccccc12 | 0 | 9 | 0.044 | 0.91 | -1 | 0
CCCCn1c(NC(=O)C2CCCCC2)nc2ccccc21 | 4 | -14 | -3.4 | -0.19 | -4 | -10
COc1ccccc1CN(Cc1cc2cc(C)ccc2[nH]c1=O)Cc1nnnn1Cc1ccco1 | 7 | -21 | -4.4* | 0.33 | -3 | -1
CSc1cccc(NS(=O)(=O)c2ccccc2)c1 | 10 | . | -1 | -0.43 | 1 | 0
O=C1CC(c2cc(Br)ccc2F)c2cc3c(cc2N1)CCC3 (stereo unspecified) | 13 | . | 0.039 | -0.26 | -4 | 0
Clc1ccc(C(c2nnnn2CCc2ccccc2)N2CCSCC2)cc1 (stereo unspecified) | 0 | 13 | -6.8* | -0.88 | -1 | 6
Cc1[nH]c2ccccc2c1/C=N/Nc1ccc([N+](=O)[O-])cc1S(=O)(=O)Nc1ccc(Cl)cc1 | 11 | . | -0.2 | -3.4* | -2 | 2
COc1ccccc1OCC(=O)OC/C(O)=C(\C#N)c1nc2ccccc2[nH]1 | 20 | . | . | . | -2 | 8
COc1ccc(Nc2oc(COc3ccc(Cl)cc3)nc2C#N)cc1 | 22 | -23 | -0.84 | -0.05 | -4 | 0

Source: PubChem
